Each compound was assayed against Torsin-1A (Homo sapiens) (UniProt O14656) (assay: small-molecule binders of mutant TOR1A in lysate, primary screen, cell lysate, small-molecule microarray, COS7 lysate, 635/667 nm fluorescence (AID 1150;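 further: score pools 667 nm emission and signal to noise measuring lysate protein binding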)). Settings: COS7 hTOR1A mutant lysate, 635 nm fluorescence, higher = more signal.
Chain of Torsin-1A (Homo sapiens) (O14656 whole entry, looked up): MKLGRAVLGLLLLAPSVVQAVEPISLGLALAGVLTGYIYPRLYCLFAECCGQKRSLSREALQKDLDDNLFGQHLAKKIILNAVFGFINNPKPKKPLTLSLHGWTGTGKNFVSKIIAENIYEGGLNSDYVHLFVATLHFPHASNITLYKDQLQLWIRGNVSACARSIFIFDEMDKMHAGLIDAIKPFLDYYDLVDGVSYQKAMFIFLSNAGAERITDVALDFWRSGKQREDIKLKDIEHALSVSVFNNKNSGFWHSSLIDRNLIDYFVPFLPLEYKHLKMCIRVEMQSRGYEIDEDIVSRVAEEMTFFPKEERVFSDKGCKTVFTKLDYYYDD

Question: With `CN1C(=O)C2C=CC(C(O)c3c(F)cccc3Cl)N(NC(=O)OC(C)(C)C)C2C1=O` (configuration not stated) as the compound, how does the composite z-score read?
Answer: Its composite z-score is 0.591.

Question: How did the composite z-score turn out when `O=C1OCCC/C=C\[C@H]2OC34C=CCN(c5ccc6ccccc6c5)C(=O)[C@H]3N(CCCCCO)C(=O)[C@@H]4C12` (some centres not stated) was run?
Answer: Its composite z-score is -1.51.

Question: Which composite z-score does the source give for `COc1ccc([Si](C)(C)[C@H]2[C@H](CC(=O)N3CCC[C@H]3CO)O[C@@]3(C(=O)N(Cc4cccc(N5CCOC5=O)c4)c4ccccc43)[C@@H]2C)cc1` here?
Answer: The composite z-score was 0.58.

Question: With `COCC(=C=CC[C@H](O)c1cccc(OCCO)c1)CCO` as the compound, how does the composite z-score read?
Answer: The composite z-score was -0.434.

Question: `C=CCC(OC(C)=O)[C@@H]1[C@@H](N(Cc2ccc(-c3cccc(C(F)(F)F)c3)o2)C(=O)c2cccc3ccccc23)c2cc(OCCCO)ccc2N1C(=O)Cc1ccc2ccccc2c1` (some centres not stated) was tested. Which composite z-score did it give?
Answer: Its composite z-score is -0.361.

Question: With `COCCOC(=O)N1C(=O)[C@@]2(c3ccccc31)[C@H](C(=O)N1CCCCCCC1)[C@H]1C(=O)O[C@H](c3ccccc3)[C@H](c3ccccc3)N1[C@@H]2c1ccc(OCCO)cc1` as the compound, how does the composite z-score read?
Answer: The composite z-score was 3.39.

These compounds were tested on Sonic hedgehog protein (Shh) (assay: small-molecule binders of Shh protein, primary screen, biochemical, small-molecule microarray, 635/667 nm fluorescence (AID 1151;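 further: Shh protein binding to compounds spotted on small-molecule microarray slides; score combines spot fluorescence intensity with signal-to-noise across triplicate slides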)). Settings: small-molecule microarray binding, 635 nm fluorescence; higher = more signal.

Question: For `COC(=O)[C@@]1(Cc2ccc(OC)cc2)[C@H]2c3cc(C(=O)N4CCCC4)n(Cc4nc5ccccc5[nH]4)c3C[C@H]2CN1C(=O)c1ccccc1`, which composite z-score is on record?
Answer: The composite z-score was -0.245.

Question: `COc1ccc(NC(=O)O[C@H]2[C@H](OC(=O)c3cc4ccccc4[nH]3)[C@@H](OC(=O)c3cc4ccccc4[nH]3)[C@@H](OC)O[C@@H]2CO)cc1` was tested. Which composite z-score did it give?
Answer: Its composite z-score is 0.593.

Question: With `C=C(CCCC)C(=O)CC[C@@H](OC(C)=O)c1ccc(CO)o1` as the compound, how does the composite z-score read?
Answer: The composite z-score was 1.95.

Question: `O=C1[C@H]2C=C(I)[C@H](C[C@@H]2OCCCCO)[C@@]12CO2` was tested. Which composite z-score did it give?
Answer: Its composite z-score is 0.745.

Question: Which composite z-score does the source give for `COCCCNC(=O)[C@@]1(Cc2ccccc2)N=C(c2ccc(OCCCO)cc2)O[C@H]1c1ccccc1CN=[N+]=[N-]` here?
Answer: Its composite z-score is -0.0164.

Question: Which composite z-score does the source give for `CN(C)CCCCCCNC(=O)[C@@H]1C[C@@H]2C(=O)N3CCC[C@H]3C(=O)N2[C@@H]1c1ccc(O)cc1` here?
Answer: The composite z-score was 2.17.

Question: `COc1ccc([C@H]2C[C@H]3C(Br)=C[C@@]2(CO)C(=O)[C@]32CO2)cc1` was tested. Which composite z-score did it give?
Answer: Its composite z-score is -0.134.

Question: `C=CCNC(=O)[C@@H]1[C@H]2C(=O)O[C@H](c3ccccc3)[C@H](c3ccccc3)N2[C@H](c2ccc(OCCO)cc2)[C@@]12C(=O)N(C(=O)OCCOC)c1ccc(C#CCNC(N)=O)cc12` was tested. Which composite z-score did it give?
Answer: Its composite z-score is 1.56.

Question: With `CS(=O)(=O)CCOC(=O)C1=CC(CCCO)=CC(c2ccc(CN3CCCC3)cc2)N(Cc2cccc(OC(F)(F)F)c2)C=C1C(=O)OCCS(C)(=O)=O` (configuration not stated) as the compound, how does the composite z-score read?
Answer: Its composite z-score is 0.798.

Question: Which composite z-score does the source give for `COCCOC(=O)N1C(=O)[C@@]2(c3cc(C#CC4(O)CCCCCC4)ccc31)[C@H](C(=O)Nc1nc3ccccc3s1)[C@H]1C(=O)O[C@H](c3ccccc3)[C@H](c3ccccc3)N1[C@@H]2c1ccc(OCCO)cc1` here?
Answer: Its composite z-score is 1.42.

Question: How did the composite z-score turn out when `[N-]=[N+]=Nc1ccccc1C[C@]1(C(=O)NCC(O)CO)N=C(c2ccc(OCCCO)cc2)O[C@H]1c1ccccc1` (some centres not stated) was run?
Answer: Its composite z-score is -1.61.

Question: With `[N-]=[N+]=NCc1ccccc1C[C@@]1(C(=O)NCC(O)CO)N=C(c2ccc(OCCCO)cc2)O[C@@H]1c1ccccc1` (some centres not stated) as the compound, how does the composite z-score read?
Answer: The composite z-score was -0.982.

Question: `C=CCN1C(=O)[C@]2(O[C@H](CCO)[C@@H]([Si](C)(C)c3ccc(OC)cc3)[C@@H]2C)c2cc(N(C=O)c3ccccc3)ccc21` was tested. Which composite z-score did it give?
Answer: Its composite z-score is 0.572.

Question: How did the composite z-score turn out when `Cc1ccc(S(=O)(=O)N2C[C@@H](C(=O)O)[C@H](Sc3ccccc3)C[C@H]2c2ccccc2)cc1` was run?
Answer: Its composite z-score is -0.156.

Question: For `COC(=O)[C@]1(Cc2ccccc2)N=C(c2ccc(OCCCO)cc2)O[C@@H]1c1ccccc1N=[N+]=[N-]`, which composite z-score is on record?
Answer: The composite z-score was 0.354.

Question: With `C=CC[C@]1(C(N)=O)N=C(c2ccc(OCCCO)cc2)O[C@H]1c1ccccc1` as the compound, how does the composite z-score read?
Answer: Its composite z-score is -0.406.

Question: With `[N-]=[N+]=Nc1ccccc1[C@H]1OC(c2ccc(OCCCO)cc2)=N[C@@]1(Cc1ccccc1)C(=O)N1CCOCC1` as the compound, how does the composite z-score read?
Answer: Its composite z-score is 0.672.

Question: Which composite z-score does the source give for `O=C1NC(=O)C2C1C=CC(C(O)c1ccc(-c3ccccc3)s1)N2Nc1ccc(Cl)cc1Cl` (configuration not stated) here?
Answer: The composite z-score was -0.82.

Question: With `NCCCCCNC(=O)[C@H]1C[C@H]2C(=O)N3CCC[C@H]3C(=O)N2[C@H]1c1ccc(O)cc1` as the compound, how does the composite z-score read?
Answer: Its composite z-score is 1.65.

Question: How did the composite z-score turn out when `CC(=O)n1cc(C(O)C2C=CC3C(=O)NC(=O)C3N2Nc2ccccn2)c2ccccc21` (configuration not stated) was run?
Answer: Its composite z-score is 0.41.

Question: `CO[C@H]1O[C@H](CO)[C@@H](OC(=O)Nc2cccc(F)c2)[C@H](OC(=O)Nc2ccccc2)[C@H]1OC(=O)Nc1ccccc1` was tested. Which composite z-score did it give?
Answer: The composite z-score was 1.61.

Question: How did the composite z-score turn out when `CO[C@H]1O[C@H](CO)[C@@H](OC(=O)Nc2ccccc2-c2ccccc2)[C@H](OC(=O)Nc2ccccc2-c2ccccc2)[C@@H]1OC(=O)Nc1ccccc1-c1ccccc1` was run?
Answer: The composite z-score was 1.37.

Question: How did the composite z-score turn out when `O=C(NCc1ccccc1)[C@@H]1c2ccccc2C(=O)N(C2Cc3ccccc3C2)[C@H]1c1ccc(CO)cc1` was run?
Answer: The composite z-score was 1.31.

Question: Which composite z-score does the source give for `O=C1C2C=CC(C(O)c3ccc(-c4ccccc4)s3)N(Nc3ccccc3)C2C(=O)N1c1ccccc1` (configuration not stated) here?
Answer: Its composite z-score is 0.0134.

Question: How did the composite z-score turn out when `Cc1c(NC(=O)/C(C#N)=C/c2cccc([N+](=O)[O-])c2)c(=O)n(-c2ccccc2)n1C` was run?
Answer: The composite z-score was 0.478.

Question: `O=C1C2C=CC(C(O)c3c(F)cccc3Cl)N(Nc3ccccc3F)C2C(=O)N1c1ccccc1` (configuration not stated) was tested. Which composite z-score did it give?
Answer: Its composite z-score is -0.356.

Question: Which composite z-score does the source give for `NCCCCCCNC(=O)[C@H]1C[C@H]2C(=O)N[C@@H](Cc3ccccc3)C(=O)N2[C@H]1c1cccc(OCCO)c1` here?
Answer: Its composite z-score is 0.16.

Question: How did the composite z-score turn out when `CN(C)CCCC[C@@H]1NC(=O)[C@H]2C[C@@H](C(=O)NCCCCCN)[C@@H](c3cccc(OCCO)c3)N2C1=O` was run?
Answer: Its composite z-score is 1.28.

Question: For `O=C(NCCN1CCOCC1)[C@@H]1c2ccccc2C(=O)N(Cc2cc(C(F)(F)F)cc(C(F)(F)F)c2)[C@H]1c1ccc(CO)cc1`, which composite z-score is on record?
Answer: The composite z-score was -0.211.

Question: How did the composite z-score turn out when `COc1ccc([Si](C)(C)[C@@H]2[C@@H](CC(=O)N3Cc4ccccc4C[C@H]3CO)O[C@]3(C(=O)N(Cc4cccc(N5CCC5=O)c4)c4ccccc43)[C@H]2C)cc1` was run?
Answer: The composite z-score was 1.45.

Question: Which composite z-score does the source give for `CN1C(=O)C2C=CC(C(O)c3c(F)cccc3Cl)N(NC(=O)OC(C)(C)C)C2C1=O` (configuration not stated) here?
Answer: The composite z-score was -0.0049.

Question: For `O=C1OCCC/C=C\[C@H]2OC34C=CCN(c5ccc6ccccc6c5)C(=O)[C@H]3N(CCCCCO)C(=O)[C@@H]4C12` (some centres not stated), which composite z-score is on record?
Answer: Its composite z-score is -0.0295.

Question: Which composite z-score does the source give for `COc1ccc([Si](C)(C)[C@H]2[C@H](CC(=O)N3CCC[C@H]3CO)O[C@@]3(C(=O)N(Cc4cccc(N5CCOC5=O)c4)c4ccccc43)[C@@H]2C)cc1` here?
Answer: Its composite z-score is 1.99.

Question: For `COCC(=C=CC[C@H](O)c1cccc(OCCO)c1)CCO`, which composite z-score is on record?
Answer: Its composite z-score is 1.81.

Question: For `C=CCC(OC(C)=O)[C@@H]1[C@@H](N(Cc2ccc(-c3cccc(C(F)(F)F)c3)o2)C(=O)c2cccc3ccccc23)c2cc(OCCCO)ccc2N1C(=O)Cc1ccc2ccccc2c1` (some centres not stated), which composite z-score is on record?
Answer: Its composite z-score is 0.248.

Question: `COCCOC(=O)N1C(=O)[C@@]2(c3ccccc31)[C@H](C(=O)N1CCCCCCC1)[C@H]1C(=O)O[C@H](c3ccccc3)[C@H](c3ccccc3)N1[C@@H]2c1ccc(OCCO)cc1` was tested. Which composite z-score did it give?
Answer: Its composite z-score is 2.31.
